DAX1 inh-1: inhibitors of DAX1 repression of SF-1 activated StAR promoter. inhibition, % at 6.8 µM. AID 652010. 370,000 tested, 1.1% active. HEK293T StAR-luciferase reporter, SF-1/DAX-1 repression relief;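 active means inhibition above the mean over all tested compounds plus 3 SD, cut at about 3.6% in these data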;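 further: 0% = DAX-1 cells with DMSO and 100% = cells lacking DAX-1 with DMSO; higher inhibition means more luminescence from relief of DAX-1 repression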
AHR act: activators of human aryl hydrocarbon receptor; activation, % at 5 µM; 320,000 tested, 2.5% active; P35869; AHR-responsive luciferase reporter cells, luminescence; in the data active means activation above about 47%;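 further: 0% = vehicle wells and 100% = reference agonist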
Target sequence (P35869 whole entry, looked up): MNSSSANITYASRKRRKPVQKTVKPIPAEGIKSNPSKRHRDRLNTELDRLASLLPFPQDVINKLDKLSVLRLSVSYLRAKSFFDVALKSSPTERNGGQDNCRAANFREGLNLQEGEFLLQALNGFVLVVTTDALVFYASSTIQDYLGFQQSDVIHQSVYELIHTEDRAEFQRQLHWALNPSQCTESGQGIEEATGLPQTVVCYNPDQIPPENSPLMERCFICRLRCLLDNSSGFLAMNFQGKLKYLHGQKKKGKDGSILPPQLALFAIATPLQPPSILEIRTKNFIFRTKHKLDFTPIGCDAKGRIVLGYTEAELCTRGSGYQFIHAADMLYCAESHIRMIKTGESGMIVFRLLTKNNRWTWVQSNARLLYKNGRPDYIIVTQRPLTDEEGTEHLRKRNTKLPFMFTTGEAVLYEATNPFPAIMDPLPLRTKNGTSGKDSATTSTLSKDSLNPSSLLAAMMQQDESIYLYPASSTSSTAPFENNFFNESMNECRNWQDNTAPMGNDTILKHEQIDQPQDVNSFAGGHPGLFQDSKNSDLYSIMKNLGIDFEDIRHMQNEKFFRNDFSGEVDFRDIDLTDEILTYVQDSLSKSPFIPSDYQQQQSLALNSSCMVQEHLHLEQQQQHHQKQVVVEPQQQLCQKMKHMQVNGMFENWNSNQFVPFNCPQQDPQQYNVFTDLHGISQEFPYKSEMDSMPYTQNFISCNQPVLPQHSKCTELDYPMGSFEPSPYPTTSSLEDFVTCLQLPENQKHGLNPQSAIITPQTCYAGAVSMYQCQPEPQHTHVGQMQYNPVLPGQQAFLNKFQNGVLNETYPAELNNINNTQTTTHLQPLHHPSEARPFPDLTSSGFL
hgDAF-12 ag: agonists of H. glycines DAF-12 nuclear receptor. HEK293 GAL4-hgDAF12 UAS-luciferase reporter, agonist luminescence; normalized to butyrate control. activation, % at 6.8 µM. 370,000 tested, 1.8% active. AID 687014;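 active means activation above a cutoff set at the mean of all screened compounds plus 3 SD, cut at about 10% in these data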;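 further: 0% = DMSO wells and 100% = sodium butyrate wells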
hcDAF12 agonist: activators of H. contortus DAF-12 nuclear receptor; HEK293 hcDAF-12 lit1-tk-luc reporter, luminescence; 0% DMSO, 100% Δ7-dafachronic acid; activation, % at 6.8 µM; 370,000 tested, 1.4% active; AID 652067;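 active means activation above the mean of all tested compounds plus 3 SD, cut at about 5.5% in these data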;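 further: 100% = response to 3 µM Δ7-dafachronic acid high control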
DAX1 inh-2: inhibits human nuclear receptor DAX1; P51843; inhibition, % at 6.75 µM; 340,000 tested, 0.99% active; HEK293 Gal4-DAX1 luciferase reporter, luminescence;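 active means inhibition above the mean over all tested compounds plus 3 SD, cut at about 4.2% in these data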;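 further: 0% = DAX1-transfected cells with DMSO and 100% = empty-vector control cells with DMSO; inhibition shows as a rise in luminescence from relieved DAX1 repression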
ssDAF12 agonist: S. stercoralis DAF-12 activation, primary screen; activation, % at 6.8 µM; HEK293 ssDAF-12/GRIP1 lit1-tk-luc reporter, luminescence; % of 3 µM dafachronic acid response; AID 652126; 370,000 tested, 1% active;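 active means activation above the mean over all tested compounds plus 3 SD, cut at about 0.9% in these data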;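 further: 0% = DMSO-only wells and 100% = 3 µM delta7-dafachronic acid wells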
* = called active by the depositor; . = not tested or not shown. A selection: hits, their analogues and other compounds. The true share with any hit is near 5.7%.

SMILES	DAX1 inh-1	AHR act	hgDAF-12 ag	hcDAF12 agonist	DAX1 inh-2	ssDAF12 agonist
Cc1ccc(-c2nc3ccccc3n2C)o1	3.8*	11	11*	4	1	0
COc1ccc(CNC(=O)C2CC(C)=C(C)CC2C(=O)O)cc1 (stereo not drawn)	-1	6	2	1	0	-1
O=C(CC(=O)c1cc(Cl)ccc1O)c1ccccc1	1	43	12*	2	3	-1
Cc1cc(OCC(=O)N(C)Cc2ccccc2)ccc1Cl	1	-2	9	4	2	1.6*
CCOC(=O)c1cc(Cl)c2c(ccc3ccccc32)n1	0	.	0	0	1	0
N#CC1(NC(=O)CSc2nc3ccccc3o2)CCCCC1	1	-2	0	-2	4.9*	-1
Cc1ccc(C(=O)Oc2ccc(/C=C3\C(=N)N4N=C(N5CCOCC5)SC4=NC3=O)cc2)cc1	0	4	12*	2	1	-1
COc1ccc2nc(C)cc(SCC(NC(C)=O)C(=O)OC(C)C)c2c1 (stereo not drawn)	0	3	0	-1	4.6*	-1
CN1CCC(N[C@@H](Cc2c[nH]c3ccccc23)C(=O)NCCCc2ccccc2)(C(=O)NCCc2c[nH]c3ccccc23)CC1	.	.	3	6.3*	.	-1
C[N+](C)(C)CCN1CCc2ccccc21	-1	.	0	1	.	0
COc1ccc(N(CCCN2C(=O)c3cccc4cccc(c34)C2=O)C(=O)c2ccncc2)cc1	0	76*	-1	0	0	0
O=C(OC(c1ccccc1)c1nccc2ccccc12)c1ccccc1 (stereo not drawn)	-5	.	-17	-6	1	-3
CCOC(=O)N1CCN(C(=O)C[C@H]2C[C@@]3(C(=O)OC)C(=C[C@H](C(C)C)O[C@@H]3C3CC3)N(Cc3ccc(Cl)cc3Cl)C2=O)CC1	-1	.	0	-4	.	-1
O=C(NNS(=O)(=O)c1ccc(Cl)cc1Cl)c1cc2ncc(C(F)(F)F)cc2s1	0	4	4	6.0*	-1	1
Cc1[nH]n(-c2ccccc2)c(=O)c1N=Nc1ccc(C(N)=O)cc1	0	7	1	0	-1	-2
Cc1ccc(C2=NN(C(=O)CSc3nc4ncc(Cl)cc4[nH]3)C(c3ccco3)C2)cc1 (stereo not drawn)	1	44	1	0	3	-1
O=c1c2ccccc2nc(/C=C/c2ccccc2)n1CCCO	0	1	-4	-2	0	-1
CCOc1cc(C(=O)Nc2nnc(C)s2)cc(OCC)c1OCC	0	46	2	0	1	-1
COc1cccc(C(=O)Nc2ccc(C(=O)O)cc2)c1	-1	2	0	-2	0	-1
O=C(c1ccncc1)N1CC[C@H]2[C@H](CCCN2Cc2ccccc2)C1	1	.	2	-2	.	-1
CSCC[C@H](NC(=O)[C@@H]1Cc2ccccc2CN1)C(=O)Nc1ccc2c(c1)OCCO2	-1	7	3	-2	2	-1
Fc1ccc(C2=Nn3c(nnc3-c3n[nH]c4c3CCC4)SC2)cc1	-1	54*	-3	0	2	-2
CCC1=[N+](C)CCn2c(C)ccc21	0	1	0	-1	0	-2
CC(C)Oc1ccc(CCNC(=O)CC2C(=O)NCCN2C)cc1 (stereo not drawn)	2	1	-1	-1	4.4*	-1
CCOC(=O)C1=Nc2ccccc2C1=[N+]=[N-]	-3	66*	-4	0	-3	-1
SMILES	DAX1 inh-1	AHR act	hgDAF-12 ag	hcDAF12 agonist	DAX1 inh-2	ssDAF12 agonist
COc1ccc(-c2[nH]ncc2/C=N/NC(=O)c2ccncc2)c(OC)c1	0	10	1	0	2	-1
CCSc1ccccc1C(=O)Nc1cccnc1	1	13	3	-1	4.7*	-1
COc1cccc(C(=O)Nc2ccc3c(c2)n(C)c(=O)n3C)c1	-1	48*	-1	1	1	-1
Cc1ccc(N2CCN(C(=O)NC3CCCCC3)CC2C)cc1 (stereo not drawn)	0	0	2	0	1	-1
O=c1nc(Nc2ccccc2)sc2ccc([N+](=O)[O-])cc12	0	18	-3	3	0	1
Cc1cccc(CSc2nnc(-c3ccco3)n2C)c1	0	-5	3	0	3	-2
COCCCNC(=O)COc1ccc(Br)cc1Cl	1	29	11*	-1	1	-1
C=CCN=C1NC(c2ccc(C(F)(F)F)cc2)C(C(=O)OC)=C(C)N1C (stereo not drawn)	-1	.	2	-1	.	-1
CCOC(=O)C1=C(COC(=O)c2ccc(Cl)nc2)NC(=O)NC1C (stereo not drawn)	1	.	2	-1	2	-1
CCNC(=S)N/N=C/c1cc(C)n(-c2ccc(Cl)cc2)c1C	1	18	11*	2	0	-1
Cc1nn(-c2ccccc2)c(Cl)c1C(=O)OC(C)C(=O)Nc1ccc2c(c1)OCO2 (stereo not drawn)	-1	66*	-2	-2	0	-1
CCOc1ccc(NC(=O)Nc2cc(C(=O)O)ccc2N2CC3CC(C2)c2cccc(=O)n2C3)cc1 (stereo not drawn)	1	1	0	2	2	-1
COc1cc2ccccc2cc1C(=O)NC(=S)Nc1ccc(C(=O)O)cc1	0	52*	1	0	0	0
CC1=C(C(=O)OCc2ccccc2)C(c2ccc3c(c2)OCO3)NC(=O)N1CCCC(=O)O (stereo not drawn)	1	1	0	-1	2	-1
O=C(NC(=S)Nc1cccnc1Cl)c1ccc(F)cc1	1	5	9	4	5.4*	0
O=C(Nc1nnc(C2CCCCC2)s1)c1ccc(Br)s1	-1	5	1	-2	2	-2
Cc1cc(OCCn2ccnc2)ccc1C(C)C	0	64*	1	-3	-1	-1
Cc1[nH]c2ccccc2c1CCN(Cc1cccs1)C(=O)Nc1cccc2c1OCO2	1	.	11*	5	.	0
Cc1cccnc1Nc1nc(-c2ccc(O)cc2O)cs1	0	61*	1	1	0	0
Cc1cc(C(=O)N/N=C(\CCC(=O)O)c2cccs2)c2ccccc2n1	-3	4	1	0	-2	-1
CCNC(=O)NC(=O)COC(=O)c1ccccc1SCC(=O)NC(=O)NCC	3.9*	30	12*	7.9*	0	2.3*
CCC(=O)Nc1ccc(-c2csc(C)n2)cc1	1	-2	8	1	2	-1
CCN(CC)C(=O)CSc1nc(N)c(C#N)c(-c2cccs2)c1C#N	-2	77*	-2	-3	0	-1
Cc1cc2nc(-c3ccc(SCc4ccc(C(=O)O)cc4)nc3)[nH]c2cc1C	2	27	12*	0	2	-1
CN1CCCN(Cc2cccc3ccccc23)CC1	0	3	0	2	0	-1
